32 compounds from PubChem BioAssay AID720706 (Broad Institute, 2013) can be followed below.

SMILES strings stand for the structures. Values joined by “and” are separate entries in the source; they are usually repeats but may differ in a detail not shown here. Identical values can stand only once. In all, about 350,000 compounds went through this assay and about 5,500 (1.6%) were called active.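 How the source made its calls: active means significant combined selectivity score with lowered wild-type GFP, culture density cut under 30%, mutant RFP and density less affected; inactive means any of these conditions unmet.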 Only a selection was taken, and actives are over-represented in it overall.

The nature of this assay: GFP drop in mixed WT/humanized-ribosome E. coli culture – GFP/RFP fluorescence, OD600, single point, bacterial rRNA inhibitor project, primary screen (AID 720706). The note with it: E. coli WT GFP vs humanized-ribosome RFP mutants, 24 h; GFP signal change (wild-type ribosome): stronger effect = lower value, DMSO median 0, no signal -100; OD600 change: measured here: OD600 growth, DMSO median 0, no signal -100; RFP signal change: measured here: RFP humanized mutant strains, DMSO median 0, no signal -100, concentration not given here.
For the compound `CC(=O)c1cccc(NC(=O)C2CCN(C(=O)c3ccccc3Cl)CC2)c1`, the GFP signal change (wild-type ribosome) is 0.045% (inactive), the OD600 change is 1.11% and the RFP signal change is 1.46%.
On to `O=C(/C=C/c1ccc(Cl)c([N+](=O)[O-])c1)c1ccc(O)cc1`, for which the GFP signal change (wild-type ribosome) is -26.1% (active), the OD600 change was -2.69% and the RFP signal change is 9.14%.
Regarding `O=[N+]([O-])c1cccc(/C=N/Nc2ncc(Br)cn2)c1`, the GFP signal change (wild-type ribosome) was 14.8% (inactive), the OD600 change turned out to be 23.4% and the RFP signal change was 1.61%.
For `C[C@@H]1CN([C@H](C)CO)C(=O)c2cc(NC(=O)C3CCCCC3)ccc2O[C@@H]1CN(C)CC1CCCCC1`, the GFP signal change (wild-type ribosome) was 0.0895% (inactive), the OD600 change is 5.96% and the RFP signal change was found to be 0.317%.
For the compound `C[C@@H]1CCCCO[C@H](CN(C)S(=O)(=O)c2cccs2)[C@H](C)CN([C@H](C)CO)C(=O)c2cc(NC(=O)c3ccccc3)ccc2O1`, the GFP signal change (wild-type ribosome) was 0.541% (inactive), the OD600 change was -5.5% and the RFP signal change is 4.83%.
As to `O=c1[nH]c(CSc2ccccc2)nc2c1oc1ccccc12`, the GFP signal change (wild-type ribosome) was 4.21% (inactive), the OD600 change is 3% and the RFP signal change amounted to -8.61%.
For `C[C@H](NC(=O)N(C)C[C@@H]1OCc2ccccc2-c2ccccc2C(=O)N([C@H](C)CO)C[C@@H]1C)c1ccccc1`, in that order: -0.824% (inactive), 6% and -2.69%.
For the compound `Cc1ccccc1-c1cnc2c(c1)C(=O)N([C@H](C)CO)C[C@H](C)[C@@H](CN(C)C(=O)c1ccccc1)O2`, the GFP signal change (wild-type ribosome) was -6.69% (inactive), the OD600 change came to 1.45% and the RFP signal change was determined as 1.42%.
For the compound `O=C(Nc1cccc(-n2cnnn2)c1)c1cccnc1`, the GFP signal change (wild-type ribosome) was 1.1% (inactive), the OD600 change was 2.52% and the RFP signal change is 0.952%.
In the case of `O=C(NC1CCCC1)[C@@H]1[C@@H](CO)[C@@H]2Cn3c(ccc(-c4ccc(F)cc4)c3=O)[C@H]1N2Cc1cocn1`, the GFP signal change (wild-type ribosome) is -0.879% (inactive), the OD600 change was determined as 4.54% and the RFP signal change is -1.31%.
As to `COc1cccc(CNC(=O)C2CCCN(c3ncnc4c3nc3n4CCCCC3)C2)c1` (stereo unspecified), the GFP signal change (wild-type ribosome) is -0.749% (inactive), the OD600 change came out at 3.87% and the RFP signal change is -0.866%.
Take `Cc1cc2ccccn2c1C(=O)c1cccc(S(=O)(=O)N2CCOCC2)c1`: the GFP signal change (wild-type ribosome) was -23.1% (active), the OD600 change is -17.5% and the RFP signal change was 2.76%.
With `COCC(=O)Nc1ccc2c(c1)C(=O)N(C)C[C@H](OC)[C@@H](C)CN(CCc1ccccc1)[C@@H](C)CO2`, the GFP signal change (wild-type ribosome) was -2.84% (inactive), the OD600 change amounted to -4.45% and the RFP signal change was -1.3%.
Consider `O=C(c1ccc(F)cc1)N1CC(=O)N2[C@@H](CO)[C@H](c3ccc(C4=CCCC4)cc3)[C@@H]2C1`, for which the GFP signal change (wild-type ribosome) is 4.17% (inactive), the OD600 change was determined as 4.94% and the RFP signal change stood at -0.136%.
Turning to `COc1cccc(NC(=O)N2[C@@H]3CNC[C@H]2C3c2ccc(-c3ccncc3)cc2)c1` (stereo partly specified), the GFP signal change (wild-type ribosome) was 5.32% (inactive) and -0.155% (inactive); the OD600 change was 9.53% and -0.49%; the RFP signal change is 1.61% and -4.31%.
For the compound `O=S(=O)(NC[C@H]1[C@H](c2ccccc2)[C@H](CO)N1CC1CC1)c1ccccc1`, the GFP signal change (wild-type ribosome) is -3.76% (inactive), the OD600 change was found to be -2.41% and the RFP signal change is -1.76%.
On the same counts, the results for `COc1ccc2c3c(n(C)c2c1)[C@@H](CO)N(Cc1ccccc1OC)CC31CN(CC2CCOCC2)C1` are 2.13% (inactive), 1.76% and -0.161%.
Regarding `Cc1ccc(CC2S/C(=C(/C#N)C(=O)N3CCOCC3)N(c3ccccc3)C2=O)cc1` (stereo unspecified), the GFP signal change (wild-type ribosome) is 7.88% (inactive), the OD600 change is 10.1% and the RFP signal change is -0.528%.
Consider `CCCN1C[C@H](C)[C@H](OC)CN(C)C(=O)c2cc(NC(=O)NC3CCCC3)ccc2OC[C@H]1C`, for which the GFP signal change (wild-type ribosome) is -0.637% (inactive), the OD600 change came out at 8.41% and the RFP signal change was 2.12%.
In the case of `O=C(C1CCC1)N1CC2(C1)[C@H](c1ccccc1)[C@H](CO)N2Cc1nccs1`, the GFP signal change (wild-type ribosome) was 2.78% (inactive), the OD600 change came to 3.6% and the RFP signal change was -2.04%.
On the same counts, the results for `COc1ccc(S(=O)(=O)Nc2ccc3c(c2)C(=O)N(C)C[C@@H](OC)[C@H](C)CN(C(=O)NC(C)C)[C@H](C)CO3)cc1` are 2.15% (inactive), -6.48% and 0.485%.
In the case of `C[C@H](CO)N1C[C@H](C)[C@@H](CN(C)C(=O)Nc2cccc(F)c2)OCc2ccccc2-c2ccccc2C1=O`, the GFP signal change (wild-type ribosome) is -0.679% (inactive), the OD600 change is -1.43% and the RFP signal change worked out at 0.291%.
Regarding `CO[C@@H]1CN(C)C(=O)c2cc(NS(=O)(=O)c3ccccc3)ccc2OC[C@@H](C)N(C(=O)NC(C)C)C[C@@H]1C`, the GFP signal change (wild-type ribosome) was 1.8% (inactive), the OD600 change amounted to -5.96% and the RFP signal change is -2.55%.
On the same counts, the results for `C[C@H](NC(=O)C[C@@H]1C[C@@H]2c3cc(NS(=O)(=O)c4ccc(F)cc4)ccc3O[C@@H]2[C@@H](CO)O1)c1ccccc1` are -27.2% (active), -16.8% and 2.38%.
On the same counts, the results for `Cc1ccc(NC(=O)c2sc3nc(N)c(C#N)cc3c2N)cc1` are 1.14% (inactive), 1.53% and 1.97%.
For the compound `CNC(=O)C(NC(=O)c1ccccc1)=C(C)C`, the GFP signal change (wild-type ribosome) is 10.9% (inactive), the OD600 change was 9.13% and the RFP signal change was -0.414%.
With `CCNC(=O)[C@@H]1[C@@H](CO)[C@@H]2Cn3c(ccc(C4=CCCCC4)c3=O)[C@@H]2N1Cc1ccccc1F`, the GFP signal change (wild-type ribosome) was 1.16% (inactive), the OD600 change is -2.39% and the RFP signal change stood at 5.54%.
`COc1ccc(C(=O)C2CCCN(Cc3ccc4nonc4c3)C2)c(C)c1` (stereo unspecified): the GFP signal change (wild-type ribosome) is -32.5% (active), the OD600 change is -18.1% and the RFP signal change was -4.26%.
With `O=C(Nc1ccccc1Cl)Nc1cccc2cccnc12`, the GFP signal change (wild-type ribosome) was -27.2% (active), the OD600 change is -17.3% and the RFP signal change was found to be -8.08%.
As for `CCNC(=O)c1cccc(NC(=O)C2CC(=O)N(CCc3ccccc3)C2)c1` (stereo unspecified), the GFP signal change (wild-type ribosome) is 8.73% (inactive), the OD600 change amounted to 3.98% and the RFP signal change worked out at 1.88%.
On to `CN(C)CCCNC(=O)C[C@H]1CC[C@H]2[C@@H](COC[C@H](O)CN2C(=O)c2ccncc2)O1`, for which the GFP signal change (wild-type ribosome) was 1.62% (inactive), the OD600 change was 1.82% and the RFP signal change stood at -2.93%.
In the case of `COc1ccc(NC(=O)N(C)C[C@@H]2OCCCC[C@@H](C)Oc3ccc(NS(C)(=O)=O)cc3C(=O)N([C@@H](C)CO)C[C@H]2C)cc1`, the GFP signal change (wild-type ribosome) was -0.988% (inactive), the OD600 change is -5.29% and the RFP signal change came to 0.0065%.
